Shown are actives, neighbours in structure and some others; about 2.8% of the full set was active somewhere.
POLI inh: inhibitors of human DNA polymerase iota | AID 588590 | Pol iota fluorescent replication assay, 10 min | Potency, µM (doses to about 115 µM), for the others: at the highest dose activity, negative = inhibition, most hits filed as inhibitors | Q9UNA4 | actives 1% (n = 390,000); note: potency is the fitted concentration of half-maximal effect
Target sequence (Q9UNA4 whole entry, looked up): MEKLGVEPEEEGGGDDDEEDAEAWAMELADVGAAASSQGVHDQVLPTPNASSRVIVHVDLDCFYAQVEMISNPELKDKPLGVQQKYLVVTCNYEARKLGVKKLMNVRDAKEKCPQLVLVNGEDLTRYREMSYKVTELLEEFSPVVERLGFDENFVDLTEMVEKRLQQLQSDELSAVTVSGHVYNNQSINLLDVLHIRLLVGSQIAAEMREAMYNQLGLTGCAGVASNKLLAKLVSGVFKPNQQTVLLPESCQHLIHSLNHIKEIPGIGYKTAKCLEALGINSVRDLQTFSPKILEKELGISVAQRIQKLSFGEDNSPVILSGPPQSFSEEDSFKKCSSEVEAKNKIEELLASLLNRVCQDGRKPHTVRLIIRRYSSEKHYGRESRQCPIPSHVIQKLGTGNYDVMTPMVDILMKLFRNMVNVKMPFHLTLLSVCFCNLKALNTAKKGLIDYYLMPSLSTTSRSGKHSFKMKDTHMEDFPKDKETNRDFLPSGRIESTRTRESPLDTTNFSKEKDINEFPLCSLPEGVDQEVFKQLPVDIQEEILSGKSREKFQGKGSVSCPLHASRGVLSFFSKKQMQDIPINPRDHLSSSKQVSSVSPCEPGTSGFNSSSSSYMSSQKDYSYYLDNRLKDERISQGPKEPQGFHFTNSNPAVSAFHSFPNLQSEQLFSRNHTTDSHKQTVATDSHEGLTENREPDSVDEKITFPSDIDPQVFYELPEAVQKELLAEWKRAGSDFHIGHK
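Pol iota at 10 nM preincubated 15 min with compounds at room temperature; reaction started with fluorescent substrate, 50 nM final. Fluorescence read kinetically at 0 and 10 min; buffer-only wells as negative control.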
Pol eta inh-1: DNA polymerase eta (human) inhibition; Potency, µM (series often up to 114 µM), for inactives: at the top dose activity change, negative = inhibition, hits mostly inhibitors; AID 588591; Q9Y253; recombinant Pol eta, fluorescent DNA replication assay; actives 1.2% (n = 390,000); note: potency is the fitted concentration of half-maximal effect; % is set by controls: 0 for no effect and ±100 for the full control effect
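Pol eta (10 nM) was preincubated with compounds for 15 min at room temperature, after which fluorescent replication substrate (50 nM final) was added to start the reaction. Fluorescence was read kinetically at 0 and 10 min.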
WRN helicase inh: inhibitors of human WRN helicase. actives 0.46% (n = 360,000). AID 651768. Q14191. Potency, µM (top dose mostly 114 µM), without a hit: at the top dose activity change, negative = inhibition, most hits filed as inhibitors. WRN helicase unwinding, fluorescent forked duplex, kinetic; note: potency is the fitted concentration of half-maximal effect; % is set by controls: 0 for no effect and ±100 for the full control effect; nearly all actives have a fitted effect of over 55% in size
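Enzyme (20 nM final) and test compound sit together 15 min at room temperature before substrate addition. Substrate is a single-forked duplex oligonucleotide (100 nM) labelled with fluorophore and quencher, with 2 mM ATP; helicase unwinding raises red fluorescence, read kinetically.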
POLB inh: DNA polymerase beta (human) inhibition; P06746; Potency, µM (titrated, usually from 114 µM), for inactives: at the highest dose activity change, negative = inhibition, actives largely listed as inhibitors; Pol beta primer extension/strand displacement, fluorescence kinetic; AID 485314; actives 1.3% (n = 340,000); note: potency is the fitted concentration of half-maximal effect; % is set by controls: 0 for no effect and ±100 for the full control effect
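Curves were derived by four-parameter Hill fits of normalized qHTS data. The kinetic fluorescent primer-extension read was taken at 0 and 10 min after 50 nM substrate, following a 15 min room-temperature preincubation of 10 nM enzyme with compounds.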
PI5P4Ka inh: inhibitors of human PI5P4K alpha | actives 1.2% (n = 330,000) | max response, % | P48426 | PI5P4Kalpha enzyme, ADP-Glo luminescence, 60 min; active compounds read low | AID 652105; active = max response of -50% or lower; inconclusive = between -30% and -50%; inactive = -30% or higher; note: value at the top dose of about 77 µM; % is set by controls: 0 for no effect and ±100 for the full control effect
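Single end-point luminescence (ADP-Glo) quantified ADP from PI5P4Kalpha turnover; ATP 5 microM final, 1 h at RT, 0.1% CHAPS and 0.28 mM EGTA in HEPES pH 7.4.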
Pol kappa inh-1: inhibitors of human DNA polymerase kappa. Q9UBT6. actives 0.53% (n = 400,000). Potency, µM (highest dose often 107 µM), inactives show top-dose activity, negative = inhibition, most hits filed as inhibitors. AID 588579. purified Pol kappa, fluorescent DNA synthesis assay, 10 min; note: potency is the fitted concentration of half-maximal effect; % is set by controls: 0 for no effect and ±100 for the full control effect
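Activity was followed as the change in fluorescence between reads at 0 and 10 min after starting the reaction with 50 nM substrate. Beforehand, 10 nM polymerase had been preincubated with compound for 15 min at room temperature.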
GALK confirm: confirmation of human galactokinase (GALK) inhibitors. actives 70% (n = 150). Potency, µM (doses to about 115 µM), for inactives: at the highest dose activity, negative = inhibition, most hits filed as inhibitors. shares compounds with Pol eta inh-1. purified GALK, Kinase-Glo ATP depletion luminescence
GALK redox cs: counter-screen for GALK inhibitors: redox cycling H2O2 generation | Phenol red-HRP H2O2 redox cycling, absorbance 600 nm | Potency, µM (highest dose often 115 µM), for inactives: at the highest dose activity change, negative = H2O2 signal, usual class: inhibitors | actives 40% (n = 150) | shares compounds with Pol eta inh-1
HEK293 tox: counter-screen for GALK inhibitors: HEK293 cell cytotoxicity. shares compounds with Pol eta inh-1. HEK-293 viability, ATP luminescence (CellTiter-Glo), 24/48 h. Potency, µM (highest dose often 46.1 µM), for inactives: top-dose activity change, negative = cytotoxicity, most hits filed as inhibitors. actives 10% (n = 170); note: potency is the fitted concentration of half-maximal effect; % is set by controls: 0 for no effect and ±100 for the full control effect
Pol kappa inh-2: Pol kappa (human) inhibition, cherry-pick confirmation; shares compounds with Pol eta inh-1; purified Pol-kappa, fluorescent strand-displacement substrate; Potency, µM, usual class: inhibitors; actives 76% (n = 920); note: potency is the fitted concentration of half-maximal effect
Pol eta inh-2: Pol eta (human) inhibition, cherry-pick confirmation; Pol eta primer extension, TAMRA/BHQ fluorescence, 10 min; shares compounds with Pol eta inh-1; AID 720502; Potency, µM, most hits filed as inhibitors; actives 64% (n = 2,600); note: potency is the fitted concentration of half-maximal effect
* marks the source's active call; other numbers are inactive results; ? = inconclusive; . = not tested or not shown; [ ] = remark or other dose. Unless noted, calls come from the whole dose curve; as a rule, active = well fitted curve in the direction sought with a large enough effect; inconclusive = small, poorly fitted or top-dose-only effect, or another doubt; inactive = no such curve, though single readings can be large; an effect the other way counts as inactive or inconclusive.

SMILES | POLI inh | Pol eta inh-1 | WRN helicase inh | POLB inh | PI5P4Ka inh | Pol kappa inh-1 | Pol eta inh-2 | others
CC(=O)c1ccc(NC(=O)c2cc(C3CC3)nc3c2c(C)nn3-c2ccc(C)cc2)cc1 | 28% | -24% | . | -2% | . | 0% | .
Cc1cc2nc(CO)[nH]c2cc1C | -3% | -9% | 4% | 7% | 1 | 7% | .
O=C(Cc1ccc(Br)cc1)N/N=C/c1ccc(-c2cccc(C(=O)O)c2)o1 | 23% | 22µM* | -13%[11.6 µM] | ? | ? | ? | 30*
Cc1cccc2c1N(Cc1ccccc1OCCC(C)C)C(=O)C2=O | ? | . | . | 23% | . | -11% | .
Cc1cc(Cl)ccc1NC(=O)/N=C1/NC(=O)CS1 | . | . | -3% | . | 0 | . | .
COC(=O)[C@@H]1[C@H]2SC(C)(C)[C@H](C(=O)OC)N2C(=O)N1Cc1cc2ccccc2n1S(=O)(=O)c1ccccc1 | 3% | . | . | . | . | -7% | .
CCOc1ccc(CCNC(=O)CCn2c(=O)c3cccn3c3cccnc32)cc1 | 8% | -1% | . | 46% | . | -9% | .
Cc1ccc(-n2nc3c(N4CCC(C(=O)NC(C)c5ccccc5)CC4)nnc(C)c3c2C)cc1 (stereo not drawn) | ? | ? | . | ? | . | 5% | .
O=C(O)CN1C(=O)/C(=C/c2ccc(-c3cccc(Cl)c3)o2)SC1=S | . | . | . | . | . | . | ? | Pol kappa inh-2=34*
O=C(CSc1nc2ccsc2c(=O)n1-c1ccc(Br)cc1)NCc1ccc(Cl)cc1 | 23% | -17% | . | 2% | . | -9% | .
Cc1ccc(C)c(NC(=O)Cn2cnc3c(oc4ccccc43)c2=O)c1 | 29% | ? | -7% | 35% | 6 | -3% | . | Pol kappa inh-2=67*
Cc1nnc(SCC2=C(C(=O)O)N3C(=O)C(NC(=O)Cn4ncc(Cl)c4C)C3SC2)s1 (stereo not drawn) | ? | 18µM* | -12%[11.6 µM] | 32µM* | 1 | ? | 27*
O=C(CSc1nccn1-c1ccccc1)c1ccc(Cl)cc1 | -4% | -14% | -3% | 6% | 4 | -2% | .
CN(C)C1(CN=Cc2cc(Cl)cc([N+](=O)[O-])c2O)CCCCC1 | ? | ? | -13% | 14µM* | -62* | ? | ?
COc1ccc2nc(Cl)c(C3CC(c4ccco4)=NN3C(=O)CCCC(=O)O)cc2c1 (stereo not drawn) | 22µM* | 35µM* | 3%[11.6 µM] | ? | 2 | 28µM* | 76*
Cc1ccc(NC(=O)c2cc(N3C(=O)CCC3=O)ccc2N2CCOCC2)cc1 | 117% | -18% | 13% | -29% | 5 | 7% | .
O=C(NC1(O)C(=O)c2ccccc2C1=O)c1c(Cl)cccc1Cl | 1.6µM* | 45µM* | -6%[11.6 µM] | 11% | -10 | -13% | ? | GALK confirm=24µM*;GALK redox cs=9.4µM*;HEK293 tox=14%
CC(=O)c1ccc(N2CCN(C(=O)C3CCN(S(=O)(=O)c4cccs4)CC3)CC2)cc1 | -1% | -8% | 7% | 1% | 0 | -3% | .
CC1=NN(c2nc(-c3ccccc3)cs2)C(=O)C1 | ? | 50µM* | ? | -1% | -28 | -36% | ?
CCc1nc2nc(C)c(NS(=O)(=O)c3ccc(Cl)s3)c(=O)n2[nH]1 | 29% | -6% | -5%[57.1 µM] | 19% | 10 | -8% | .
C#Cc1ccc([C@H]2C=C(C(=O)OCC=C)O[C@@H](OCCCCO)C2)cc1 | 56µM* | 32µM* | -14%[11.6 µM] | . | -28 | ? | 67*
NC(=O)c1ccc(N=Cc2ccc([N+](=O)[O-])s2)cc1 | 50µM* | 32µM* | -3% | ? | -28 | -34% | ?
COc1ccc(/C=C/C(=O)O)cc1S(=O)(=O)NCc1ccco1 | ? | 56µM* | -3% | ? | -10 | -21% | 67*
Cc1ccc(F)c(NC(=O)/C(C#N)=C(\O)c2ccc(C(C)(C)C)cc2)c1 | ? | 79µM* | -2%[11.6 µM] | 89µM* | -28 | -7% | . | GALK confirm=33µM*;GALK redox cs=-20%;HEK293 tox=4%
O=C1/C(=C/c2ccncc2)CCC/C1=C\c1ccncc1 | 10µM* | 45µM* | ? | -2% | -8 | -18% | ?
SMILES | POLI inh | Pol eta inh-1 | WRN helicase inh | POLB inh | PI5P4Ka inh | Pol kappa inh-1 | Pol eta inh-2 | others
COc1cc(/C=N/NC(=O)C(Cc2c[nH]c3ccccc23)NC(=O)OCc2ccccc2)cc([N+](=O)[O-])c1O (stereo not drawn) | ? | 20µM* | ? | 50µM* | -79* | ? | ?
COc1ccccc1OCCn1c(SCC(=O)O)nc2ccccc21 | ? | 22µM* | -5%[11.6 µM] | 28µM* | -3 | 79µM* | ? | Pol kappa inh-2=34*
COc1ccc(C(CNC(=O)CCNS(=O)(=O)c2ccccc2)N2CCOCC2)cc1 (stereo not drawn) | . | 1% | 4% | . | 1 | . | .
CC(C)C(NC(=O)/C(=C\c1ccco1)NC(=O)c1ccco1)C(=O)O (stereo not drawn) | -2% | 20µM* | -4% | 22µM* | -1 | ? | . | Pol kappa inh-2=?
COc1cccc(NC(=O)CSc2nnnn2C2CCCCC2)c1 | 21% | -12% | -1% | 17% | 7 | 1% | .
Cc1ccc(NC(=O)Cn2c(=O)oc3ccccc32)cc1 | 141% | -14% | 7% | 25% | -3 | -16% | .
O=C(Nc1ccc(S(=O)(=O)Nc2ncccn2)cc1)c1ccc2ncsc2c1 | ? | 40µM* | -4% | ? | ? | -26% | 76*
Cc1cccc(N=C2NC(=O)/C(=C\c3cccs3)S2)c1 | -18% | ? | -10% | 8% | -19 | -6% | .
O=C(/C=C/c1ccco1)NC(=S)NNC(=O)c1ccco1 | ? | 50µM* | -6%[11.6 µM] | ? | . | -32% | . | Pol kappa inh-2=?
O=C(C1CCCCC1)N(Cc1cccnc1)c1nc2c(F)cccc2s1 | 4% | -23% | . | -26% | . | -15%[60.1 µM] | .
